FBA Mtb inh: Mtb fructose-bisphosphate aldolase inhibition; AID 588726; purified M. tuberculosis FBA, fluorescence read-out; inhibition, % at 1 µM; actives 2.3% (n = 360,000); P9WQA3;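 further: 0% = vehicle and 100% = reference inhibitor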
Rv3671c protease: inhibitors of M. tuberculosis serine protease Rv3671c | inhibition, % at 5.96 µM | actives 0.048% (n = 320,000) | AID 2606; in the data active means inhibition above about 38%;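 further: extracellular domain of Rv3671c used as enzyme; 0% = enzyme with DMSO and 100% = no enzyme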
Mtb betalactam: beta-lactam sensitization of Mtb H37Rv; AID 434955; actives 0.27% (n = 330,000); M. tuberculosis H37Rv growth with meropenem, percent inhibition; inhibition, % at 25 µM; call rule not given here;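 further: growth measured after seven days incubation then overnight dye step; 0% = bacteria only wells and 100% = bacteria with antibiotic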
GDH-TPI counter-1: GDH-TPI coupled enzyme inhibition counter-screen; GDH-TPI coupled enzyme counterscreen, NADH absorbance; inhibition, % at 4.8 µM; actives 1.2% (n = 360,000); AID 588335; in the data active means inhibition above about 30%;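 further: 0% = DMSO wells and 100% = wells lacking the enzyme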
RecA splice inh: inhibitors of M. tuberculosis RecA intein splicing; P9WHJ3; cell-free RecA intein splicing, fluorescence; inhibition, % (no concentration beside the values); actives 0.75% (n = 290,000); AID 2221; in the data active means inhibition above about 30%;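 further: 0% = vehicle wells and 100% = reference inhibitor control wells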
UGM FP inh: Mtb UDP-galactopyranose mutase inhibition | P9WIQ1 | purified UGM, fluorescence polarization probe displacement | inhibition, % at 10 µM | actives 0.06% (n = 320,000) | AID 504406; in the data active means inhibition above about 10%, passing the limit was not always enough
Target sequence (P9WIQ1 whole entry, looked up): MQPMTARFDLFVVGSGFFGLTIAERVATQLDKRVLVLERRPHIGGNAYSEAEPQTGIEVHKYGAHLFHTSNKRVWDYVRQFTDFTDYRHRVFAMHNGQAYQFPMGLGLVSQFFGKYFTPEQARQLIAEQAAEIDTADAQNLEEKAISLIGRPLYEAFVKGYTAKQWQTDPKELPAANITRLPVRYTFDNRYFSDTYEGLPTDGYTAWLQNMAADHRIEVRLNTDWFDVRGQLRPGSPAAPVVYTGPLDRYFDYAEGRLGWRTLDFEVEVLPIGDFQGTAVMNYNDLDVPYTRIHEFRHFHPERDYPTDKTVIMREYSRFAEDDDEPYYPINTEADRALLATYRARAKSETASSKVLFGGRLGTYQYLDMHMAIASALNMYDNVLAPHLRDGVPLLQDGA
Mtb FBA confirm: Mtb FBA inhibition, confirmed | inhibition, % at 1 µM | AID 651616 | purified M. tuberculosis FBA, fluorescence read-out | actives 78% (n = 5,600) | shares compounds with FBA Mtb inh;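 further: 0% = vehicle wells and 100% = reference inhibitor wells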
GDH-TPI counter-2: counter-screen for M. tuberculosis FBA inhibitors: GDH-TPI coupled enzyme inhibition | shares compounds with FBA Mtb inh | GDH-TPI coupled enzyme counterscreen, fluorescence | inhibition, % at 1 µM | actives 81% (n = 5,600) | AID 652141; in the data active means inhibition above about 10%
Numbers without * were called inactive; · = no result given; + = active, no number. Most compounds without a hit are left out; they make up all but 4% or so of the library. Unless noted, no stated cut-off is given here; in the data, active means inhibition above about 27%; inactive means the rest.

SMILES	FBA Mtb inh	Rv3671c protease	Mtb betalactam	GDH-TPI counter-1	RecA splice inh	UGM FP inh	Mtb FBA confirm	GDH-TPI counter-2
Cc1cc(OCC(=O)NC2CCN(Cc3ccccc3)CC2)c2c(C)c(C)c(=O)oc2c1	8.0	-1.3	-0.2	19.2	0.3	1.3	·	·
Clc1ccc(-c2cnc3cccnn23)cc1	51.0*	·	·	7.1	·	·	+	+
COc1ccc(OC2CCN(S(=O)(=O)c3ccc(C(C)=O)cc3)CC2)cc1	-1.4	-4.5	-1.9	-6.6	-1.9	2.2	·	·
COc1cc2ccc(=O)oc2c2ccoc12	34.8*	-2.8	8.4	18.1	-3.4	-4.1	+	154.7*
CCCn1c(-c2cc(OC)c(OC)c(OC)c2)nc2c1c(=O)[nH]c(=O)n2Cc1ccccc1	40.8*	-6.2	2.8	-3.7	5.3	0.7	12.3	8.9
C=CCn1c(SCC(=O)N(CC)C2CCS(=O)(=O)C2)nc2cc(C(=O)O)ccc2c1=O (configuration not stated)	32.2*	0.3	-8.9	4.8	·	-2.1	111.0*	89.2*
O=c1cn[nH]c2ccccc12	7.9	13.2	-7.2	9.2	2.4	0.9	·	·
Cc1c(Br)c(=O)oc2c(C)c(O)ccc12	40.6*	-9.9	38.9	13.5	-169.2	-1.1	196.2*	168.8*
CCCOc1ccc(-c2nc3c(c(=O)[nH]c(=O)n3Cc3ccccc3)n2CCO)cc1OCC	38.4*	-11.5	-0.5	-1.1	-8.1	-0.2	0.5	-4.0
Cc1cccc(-c2nc(C#N)c(NC3CCCCC3)o2)c1	95.9*	-1.0	0.0	13.6	-2.9	-1.2	34.6*	27.0*
COCCNC(=O)C1CCCN(C(=O)COc2ccc(C(C)(C)C)cc2)CC1 (configuration not stated)	0.7	·	·	3.5	·	·	·	·
COc1ccc(CNC(=O)C23CC4CC(CC(Br)(C4)C2)C3)cc1	53.8*	0.3	1.2	4.5	1.4	1.0	71.3*	39.5*
N#Cc1nc(-c2ccccc2F)oc1NCCN1CCOCC1	35.8*	5.4	-2.4	11.9	-0.2	0.0	83.8*	80.6*
O=C(CCN1C(=O)CC1c1ccco1)N1CCOCC1 (configuration not stated)	-1.5	·	·	·	·	·	·	·
Cc1cc(C)cc(C(=O)Nc2ccncc2)c1	3.5	4.0	-7.8	8.6	-1.1	1.5	·	·
CCC1C(=O)n2nc(-c3ccccc3)cc2N=C1C (configuration not stated)	39.6*	-10.2	7.2	7.8	1.2	0.0	+	144.6*
COC(=O)CCC(=O)N1CCC(Oc2cccc(C(=O)NCc3ccccn3)c2)CC1	-1.5	·	·	4.5	·	·	·	·
Cc1ccc2nc(NC(=O)COC(=O)c3ccco3)sc2c1	1.5	-12.2	-1.0	-9.1	-2.5	-0.9	·	·
O=C(O)[C@@H]1CCCN1C(=O)COc1ccc2c3c(c(=O)oc2c1)CCC3	41.8*	3.3	1.3	14.7	·	1.4	91.8*	68.0*
COc1cc2cncc(Cc3ccccc3)c2cc1O	58.0*	·	·	15.3	·	·	85.1*	78.3*
CC(C)c1cc(NCCN2CCOCC2)n2c(nc3ccccc32)c1C#N	0.9	·	·	-10.6	·	·	·	·
O=C1C(Cl)=C(Nc2ccccc2)C(=O)c2ccccc21	-4.2	-5.4	0.7	13.6	2.2	0.9	·	·
CC(=O)N1C[C@H]2CON(C)[C@H]2C[C@H]1c1cccc(-c2ccc(C#N)cc2)c1	2.9	·	·	6.2	·	·	·	·

Screening results (PubChem BioAssay)
